The results in this text go back to PubChem BioAssay (EPA / NIEHS).

Holding throughout (settings): mRNA level, 48 h; actives raise or lower the signal
Read-out in experiment [1]: Heat shock 70 kDa protein 1 (HSPA1A), gene 3303
The experiment can be described thus: LTEA_HepaRG_HSPA1A: Life Technologies and Expression Analysis (LTEA) Assay for Heat shock 70 kDa protein 1 (HSPA1A) using HepaRG (AID 2283502). In a few lines: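 Cells were plated and cultured for 48 h, then switched to serum-free induction medium. Chemicals were added at eight half-log concentrations up to 100 uM for 48 h. RNA was then isolated and HSPA1A measured by qRT-PCR with bidirectional curve fitting against DMSO.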

Read-out in experiment [2]: Hypoxia-inducible factor 1-alpha (Homo sapiens) (UniProt Q16665)
The experiment can be described thus: LTEA_HepaRG_HIF1A: Life Technologies and Expression Analysis (LTEA) Assay for Hypoxia-inducible factor 1 (HIF1A) Trancription factor using HepaRG (AID 2283503). In a few lines: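 HIF1A transcript level read by qRT-PCR (ACTB, GAPDH, POLR2A normalization) after 48 h chemical exposure of HepaRG cultures. Eight half-log concentrations, top 100 uM, 0.5% DMSO vehicle, duplicates; bidirectional curve fit against DMSO baseline.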

Read-out in experiment [3]: 3-Hydroxy-3-Methylglutaryl-CoA Synthase 2 (HMGCS2), HMGCS2 (gene 3158)
The experiment can be described thus: LTEA_HepaRG_HMGCS2: Life Technologies and Expression Analysis (LTEA) Assay for 3-Hydroxy-3-Methylglutaryl-CoA Synthase 2 (HMGCS2) using HepaRG (AID 2283504). In a few lines:
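qRT-PCR read-out of HMGCS2 transcript, normalised to three housekeeping genes, in HepaRG cells after 48 h chemical exposure. Eight-point curves from 100 uM, half-log dilutions, 0.5% DMSO vehicle; gain or loss fitted relative to DMSO baseline.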

Read-out in a further experiment: HGF (gene 3082)
The experiment can be described thus: LTEA_HepaRG_HGF: Life Technologies and Expression Analysis (LTEA) Assay for Hepatocyte Growth Facto (HGF) using HepaRG (AID 2283505). In a few lines: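 HepaRG, 48 h dosing, 8-pt half-log series from 100 uM in 0.5% DMSO, duplicates. Readout: TaqMan qRT-PCR of HGF mRNA, housekeeping-normalized; bidirectional curve fit vs DMSO baseline.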

Read-out in experiment [4]: Insulin Like Growth Factor 1 (IGF1), IGF1 (gene 3479)
The experiment can be described thus: LTEA_HepaRG_IGF1: Life Technologies and Expression Analysis (LTEA) Assay for Insulin Like Growth Factor 1 (IGF1) using HepaRG (AID 2283506). The procedure, abridged:
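Cells are thawed, plated and cultured 48 h, then exposed in duplicate to chemical (highest 100 uM, half-log steps, 0.5% DMSO) for another 48 h. Total RNA is analysed by Fluidigm qRT-PCR for IGF1 expression relative to vehicle.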

Read-out in experiment [5]: Intercellular Adhesion Molecule 1 (ICAM1), ICAM1 (gene 3383)
The experiment can be described thus: LTEA_HepaRG_ICAM1: Life Technologies and Expression Analysis (LTEA) Assay for Intercellular Adhesion Molecule 1 (ICAM1) using HepaRG (AID 2283507). In a few lines:
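HepaRG, 48 h exposure, 8-pt half-log series from 100 uM, 0.5% DMSO vehicle, duplicates. Readout: TaqMan qRT-PCR mRNA, housekeeping-normalized (ACTB/GAPDH/POLR2A). Bidirectional curve fit vs DMSO baseline.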

Read-out in experiment [6]: Interleukin 6 (IL6), IL6 (gene 3569)
Kind of experiment: LTEA_HepaRG_IL6: Life Technologies and Expression Analysis (LTEA) Assay for Interleukin 6 (IL6) using HepaRG (AID 2283509). The procedure, abridged: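 Transcript levels, normalized to three housekeeping genes, were quantified by qRT-PCR after 48 h chemical treatment of HepaRG cells. Eight-point half-log series from 100 uM in 0.5% DMSO, duplicates. Fitted both directions against DMSO baseline.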

Read-out in experiment [7]: Interleukin 6 Receptor (IL6R), IL6R (gene 3570)
The experiment can be described thus: LTEA_HepaRG_IL6R: Life Technologies and Expression Analysis (LTEA) Assay for Interleukin 6 Receptor (IL6R) using HepaRG (AID 2283510). In a few lines:
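Cells were thawed, plated and cultured 48 h, then medium was changed to serum-free induction medium. Chemicals were added in duplicate (100 uM top, half-log steps, 0.5% DMSO) for 48 h. Lysates were analyzed by qRT-PCR for IL6R expression.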

Read-out in experiment [8]: Potassium channel subfamily K member 1 (KCNK1), KCNK1 (gene 3775)
The experiment can be described thus: LTEA_HepaRG_KCNK1: Life Technologies and Expression Analysis (LTEA) Assay for Potassium channel subfamily K member 1 (KCNK1) using HepaRG (AID 2283511). The procedure, abridged:
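KCNK1 transcript measured by TaqMan qRT-PCR against three housekeeping genes, after HepaRG cells were treated 48 h with eight half-log concentrations (top 100 uM, 0.5% DMSO). Curves fitted bidirectionally relative to vehicle.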

Read-out in experiment [9]: Keratin 19 (KRT19), KRT19 (gene 3880)
The experiment can be described thus: LTEA_HepaRG_KRT19: Life Technologies and Expression Analysis (LTEA) Assay for Keratin 19 (KRT19) using HepaRG (AID 2283512). The procedure, abridged:
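HepaRG, 48 h chemical exposure, 8-pt half-log CRC from 100 uM, 0.5% DMSO vehicle, duplicates. Readout: TaqMan qRT-PCR of KRT19 mRNA, housekeeping-normalized (ACTB/GAPDH/POLR2A). Bidirectional fit vs DMSO baseline.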

Read-out in experiment [10]: JUN Transcription Factor, JUN (gene 3725)
The experiment can be described thus: LTEA_HepaRG_JUN: Life Technologies and Expression Analysis (LTEA) Assay for JUN Transcription Factor using HepaRG (AID 2283513). In a few lines: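 Read-out is JUN transcript level by TaqMan qRT-PCR, normalized to ACTB, GAPDH and POLR2A, after 48 h chemical treatment of HepaRG cells. Concentration-response spanned eight half-log points up to 100 uM in 0.5% DMSO.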

Read-out in experiment [11]: Lipase C (LIPC), LIPC (gene 3990)
Kind of experiment: LTEA_HepaRG_LIPC: Life Technologies and Expression Analysis (LTEA) Assay for Lipase C (LIPC) using HepaRG (AID 2283514). In a few lines:
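LIPC expression was quantified by qRT-PCR against three housekeeping genes (ACTB, GAPDH, POLR2A). Differentiated human HepaRG cells received eight half-log doses (top 100 uM, 0.5% DMSO) in duplicate for 48 h; fitting bidirectional relative to DMSO.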

Read-out in experiment [12]: Lipoprotein lipase (LPL), LPL (gene 4023)
Kind of experiment: LTEA_HepaRG_LPL: Life Technologies and Expression Analysis (LTEA) Assay for Lipoprotein lipase (LPL) using HepaRG (AID 2283515). The procedure, abridged:
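LPL transcript levels quantified by TaqMan qRT-PCR against three housekeeping genes after 48 h chemical treatment of HepaRG cells. Eight-point half-log series from 100 uM in 0.5% DMSO, tested in duplicate; bidirectional fitting versus vehicle.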

Read-out in experiment [13]: MicroRNA 122 (MIR122), gene 406906
The experiment can be described thus: LTEA_HepaRG_MIR122: Life Technologies and Expression Analysis (LTEA) Assay for MicroRNA 122 (MIR122) using HepaRG (AID 2283516). Further: the transcript read is the microRNA miR-122. The procedure, abridged: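 Human liver HepaRG cultures receive test chemicals for 48 h at eight half-log concentrations from 100 uM. Expression is quantified by qRT-PCR with ACTB/GAPDH/POLR2A normalization and fitted bidirectionally against 0.5% DMSO.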

Read-out in experiment [14]: matrix metalloproteinase-10 (MMP10), MMP10 (gene 4319)
Kind of experiment: LTEA_HepaRG_MMP10: Life Technologies and Expression Analysis (LTEA) Assay for matrix metalloproteinase-10 (MMP10) using HepaRG (AID 2283517). The procedure, abridged:
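Expression measured by TaqMan qRT-PCR with ACTB/GAPDH/POLR2A normalisation after 48 h chemical exposure of HepaRG cells. Eight half-log concentrations, top 100 uM, 0.5% DMSO vehicle, duplicates; gain or loss fitted against vehicle.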

Read-out in another experiment: MYC, MYC (gene 4609)
Kind of experiment: LTEA_HepaRG_MYC: Life Technologies and Expression Analysis (LTEA) Assay for MYC using HepaRG (AID 2283518). In a few lines: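 qRT-PCR read-out of MYC transcript (Fluidigm TaqMan, housekeeping-normalized) after 48 h chemical exposure of HepaRG cells; eight concentrations, top 100 uM, half-log steps. Bidirectional curve fitting against 0.5% DMSO vehicle baseline.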

Read-out in experiment [15]: matrix metalloproteinase-3 (MMP3), MMP3 (gene 4314)
The experiment can be described thus: LTEA_HepaRG_MMP3: Life Technologies and Expression Analysis (LTEA) Assay for matrix metalloproteinase-3 (MMP3) using HepaRG (AID 2283519). In a few lines: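 Fluidigm-based TaqMan qRT-PCR, normalized to ACTB, GAPDH and POLR2A and fitted bidirectionally versus 0.5% DMSO, measured transcript levels. Treatment: duplicate 48 h exposures of HepaRG cells, ~100,000/well, to eight half-log concentrations topping at 100 uM.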

Read-out in experiment [16]: Paternally Expressed 10 (PEG10), PEG10 (gene 23089)
The experiment can be described thus: LTEA_HepaRG_PEG10: Life Technologies and Expression Analysis (LTEA) Assay for Paternally Expressed 10 (PEG10) using HepaRG (AID 2283520).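 On AC50: PEG10 transcript by qRT-PCR normalised to ACTB GAPDH and POLR2A.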 The procedure, abridged:
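Human HepaRG cultures are dosed for 48 h across an eight-point half-log series starting at 100 uM, with 0.5% DMSO as vehicle and baseline. Gain or loss of PEG10 transcript is measured by qRT-PCR and fitted in both directions.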

Read-out in experiment [17]: Nuclear factor NF-kappa-B p105 subunit (Homo sapiens) (UniProt P19838)
Kind of experiment: LTEA_HepaRG_NFKB1: Life Technologies and Expression Analysis (LTEA) Assay for Nuclear Factor Kappa B Subunit 1 (NFKB1) using HepaRG (AID 2283521).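 On outcome: TaqMan qRT-PCR transcript normalised to ACTB GAPDH and POLR2A housekeeping genes.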 In a few lines:
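Differentiated human HepaRG cells were exposed for 48 h in serum-free induction medium to eight concentrations (top 100 uM, half-log steps, 0.5% DMSO), in duplicate. NFKB1 mRNA was measured by TaqMan qRT-PCR, normalized to ACTB/GAPDH/POLR2A, and fitted bidirectionally against DMSO.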

Read-out in experiment [18]: Insulin-like growth factor-binding protein 1 (IGFBP1), IGFBP1 (gene 3484)
The experiment can be described thus: LTEA_HepaRG_IGFBP1: Life Technologies and Expression Analysis (LTEA) Assay for Insulin-like growth factor-binding protein 1 (IGFBP1) using HepaRG (AID 2283508). In a few lines: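 qRT-PCR mRNA read-out (TaqMan, Fluidigm array), normalised to three housekeeping genes; HepaRG cells, 48 h exposure, 8-pt half-log series from 100 uM, 0.5% DMSO vehicle; bidirectional curve fit vs DMSO baseline.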

The term AC50 denotes the concentration at which the activity in the assay is half-maximal.

Active and inactive are the calls of the source. How the source made its calls: active means hit-call score of the fitted dose curve at least 0.9, where 1 is the maximum; inactive means score below 0.9.

Nuclear factor NF-kappa-B p105 subunit (Homo sapiens), sequence (P19838 whole entry, looked up): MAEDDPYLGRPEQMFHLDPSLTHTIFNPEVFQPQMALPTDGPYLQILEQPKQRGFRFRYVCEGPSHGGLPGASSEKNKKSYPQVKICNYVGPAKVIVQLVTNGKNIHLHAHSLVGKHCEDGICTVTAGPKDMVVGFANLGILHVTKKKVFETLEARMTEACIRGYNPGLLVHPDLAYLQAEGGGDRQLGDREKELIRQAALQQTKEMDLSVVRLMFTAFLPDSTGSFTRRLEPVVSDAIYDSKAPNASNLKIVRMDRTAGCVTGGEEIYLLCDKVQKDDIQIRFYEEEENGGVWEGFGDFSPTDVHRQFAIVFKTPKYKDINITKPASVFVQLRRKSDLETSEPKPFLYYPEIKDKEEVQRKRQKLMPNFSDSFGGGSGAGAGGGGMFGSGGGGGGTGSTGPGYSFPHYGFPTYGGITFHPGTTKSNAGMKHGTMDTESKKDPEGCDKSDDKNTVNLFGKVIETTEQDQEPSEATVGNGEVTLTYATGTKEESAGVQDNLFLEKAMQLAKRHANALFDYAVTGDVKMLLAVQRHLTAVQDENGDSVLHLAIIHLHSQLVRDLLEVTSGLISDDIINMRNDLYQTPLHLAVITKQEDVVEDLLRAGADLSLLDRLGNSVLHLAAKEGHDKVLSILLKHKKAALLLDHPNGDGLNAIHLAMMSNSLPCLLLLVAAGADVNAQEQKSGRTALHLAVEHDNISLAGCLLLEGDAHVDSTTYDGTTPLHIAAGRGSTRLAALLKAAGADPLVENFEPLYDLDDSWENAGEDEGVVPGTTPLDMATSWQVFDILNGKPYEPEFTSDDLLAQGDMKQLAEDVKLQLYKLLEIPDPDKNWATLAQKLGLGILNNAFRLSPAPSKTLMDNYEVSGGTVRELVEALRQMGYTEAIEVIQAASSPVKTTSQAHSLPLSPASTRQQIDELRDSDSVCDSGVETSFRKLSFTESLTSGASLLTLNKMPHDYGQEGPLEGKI
Hypoxia-inducible factor 1-alpha (Homo sapiens), sequence (Q16665 whole entry, looked up): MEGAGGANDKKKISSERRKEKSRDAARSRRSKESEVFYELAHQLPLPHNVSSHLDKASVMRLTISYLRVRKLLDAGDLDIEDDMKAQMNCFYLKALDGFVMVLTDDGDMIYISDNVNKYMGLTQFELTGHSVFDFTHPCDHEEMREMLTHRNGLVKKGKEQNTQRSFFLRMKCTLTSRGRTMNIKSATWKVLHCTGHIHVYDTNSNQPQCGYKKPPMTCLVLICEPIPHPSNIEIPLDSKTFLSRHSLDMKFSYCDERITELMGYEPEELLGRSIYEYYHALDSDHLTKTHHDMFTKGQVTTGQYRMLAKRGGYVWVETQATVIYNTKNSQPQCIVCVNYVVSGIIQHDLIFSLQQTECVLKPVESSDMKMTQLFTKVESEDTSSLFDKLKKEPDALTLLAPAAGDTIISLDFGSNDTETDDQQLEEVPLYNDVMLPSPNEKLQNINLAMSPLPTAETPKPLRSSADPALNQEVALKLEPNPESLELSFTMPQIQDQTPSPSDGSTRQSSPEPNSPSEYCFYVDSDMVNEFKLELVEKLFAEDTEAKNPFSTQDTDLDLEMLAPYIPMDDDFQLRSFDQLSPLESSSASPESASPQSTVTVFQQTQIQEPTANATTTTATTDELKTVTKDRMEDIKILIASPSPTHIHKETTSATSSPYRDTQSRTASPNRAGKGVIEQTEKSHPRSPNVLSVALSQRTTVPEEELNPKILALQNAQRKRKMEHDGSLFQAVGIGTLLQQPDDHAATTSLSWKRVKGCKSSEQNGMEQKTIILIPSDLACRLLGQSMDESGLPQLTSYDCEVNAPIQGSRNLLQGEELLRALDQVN

`Nc1c(Cl)cc([N+](=O)[O-])cc1Cl`: the AC50 in [1] was 26.8 µM (active); in experiment [2] it was 86.6 µM (active); in experiment [3], 50 µM (active); in experiment [7], 28.2 µM (active); in [9], 6.97 µM (active); in experiment [11] it was 75.3 µM (active). Further, the concentration at half-maximal activity (AC50) is 15.5 µM (active) in [12]; 50 µM (active) in experiment [13]; 12.3 µM (active) with MYC, MYC (gene 4609); 36.7 µM (active) in experiment [16]; 12.2 µM (active) in experiment [17]. The result (in the experiment with HGF (gene 3082); in [4]; in experiment [5]; in [6]; in [8]; in experiment [10]) was inactive. The call in experiment [14] and in experiment [15] was inactive.
Take `CNC(=O)ON=C(C)SC`: the result (in experiment [1]; in [2]; in [3]; with HGF (gene 3082); in [4]; in [5]) was inactive. Further, the result in experiment [18], in experiment [6], in experiment [7], in [8], in experiment [9] and in experiment [10] was inactive. The molecule was classed as inactive in experiment [11], in experiment [12], in experiment [13], in experiment [14], in experiment [15] and in [16]. The outcome in experiment [17] was inactive.
In the case of `COc1ccc(C(=CC(=O)N2CCOCC2)c2ccc(Cl)cc2)cc1OC`, the molecule was classed as inactive (in experiment [1]; in experiment [2]; in experiment [3]; with HGF (gene 3082); in experiment [5]; in [6]). Besides, the molecule was called inactive in experiment [7], in [8], in [9], in [10], in [11] and in experiment [12]. The outcome in experiment [13] was “inactive”; in experiment [14] it was “inactive”; in the experiment with MYC, MYC (gene 4609), “inactive”; in experiment [15], “inactive”; in [17], “inactive”. The figures for the AC50 in [4] and in [16] were 14.1 µM (active) and 4.02 µM (active), respectively.
